According to PubChem BioAssay (NCI):
Values joined by “and” are separate entries in the source; they are usually repeats but may differ in a detail not shown here. Equal values may be shown once. Compounds without any hit were thinned out: in the full panel of roughly 83,000, 20% have a hit.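 Values shown are percent growth following 48 h exposure of cells in 96-well plates to a single concentration of compound; below 10 was considered active.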 Unmarked numbers belong to inactive results. Active and inactive are the calls of the source.

Columns and labels:
Test in all cases: NCI-60 one-dose screen, 48 h (100 = growth as untreated, 0 = no growth, -100 = all killed)
Details in all cases: 10 µM unless noted
HCT-15 colon = system: HCT-15 colon
HT29 colon = system: HT29 colon
SNB-75 CNS = system: SNB-75 CNS
SNB-19 CNS = system: SNB-19 CNS
U251 CNS = system: U251 CNS
PC-3 prostate = system: PC-3 prostate
SK-MEL-5 melanoma = system: SK-MEL-5 melanoma
UACC-62 melanoma = system: UACC-62 melanoma
LOX IMVI melanoma = system: LOX IMVI melanoma
SK-MEL-28 melanoma = system: SK-MEL-28 melanoma

| SMILES | growth (HCT-15 colon) | growth (HT29 colon) | growth (SNB-75 CNS) | growth (SNB-19 CNS) | growth (U251 CNS) | growth (PC-3 prostate) | growth (SK-MEL-5 melanoma) | growth (UACC-62 melanoma) | growth (LOX IMVI melanoma) | growth (SK-MEL-28 melanoma) |
| --- | --- | --- | --- | --- | --- | --- | --- | --- | --- | --- |
| O=[N+]([O-])c1cccc2ccc(N/N=C/c3ccccc3O)nc12 | 93.6% and 98% | 93.3% and 106% | 67.8% and 87.9% | 99.3% and 108% | 93.7% and 98.6% | 76.1% and 84.4% | 88% and 90.9% | 85.5% and 94.6% | 83.6% and 91.4% | 134% and 109% |
| O=C(Nc1ccccc1)OCC(CN1CCCCC1)OC(=O)Nc1ccccc1 (stereo not given) | 84.9% and 99.5% | 69.6% and 87.2% | 56.4% and 80.6% | 90.9% and 92.8% | 67.7% and 91.1% | 75.5% | 60.5% and 93.7% | 80.7% and 101% | 76.7% and 95.2% | 91.5% and 105% |
| O=C(O)C1CSCN1 (stereo not given) | 109% and 96.3% | 104% | 109% and 73.5% | 105% and 94% | 104% and 97.6% | 99.4% and 112% | 135% | 105% and 96% | 108% and 102% | 117% and 114% |
| COc1cc2c(cc1O)C(=O)CCCC2 | 95.3% | 97.2% | 89.3% | 101% | 96.8% | 87.6% | 102% | 106% | 90.8% | 111% |
| Cc1nc2c(=O)[nH]c(=S)[nH]c2[nH]c1=O | 105% and 104% | 104% and 105% | 97.4% and 84.1% | 104% and 102% | 113% and 104% | 105% and 96.7% | 111% | 104% and 100% | 96% | 111% and 112% |
| COc1ccc(CCn2cnn3c(=O)c4ccccc4nc3c2=O)cc1OC | 104% and 109% | 106% and 104% | 103% and 135% | 104% and 96.6% | 101% and 104% | 102% and 98.7% | 101% and 97% | 111% and 102% | 98% | 109% and 125% |
| CCN(C)c1ccccc1 | 101% | 103% | 79.2% | 106% | 99% | 95.8% | 100% | 103% | 98.4% | 105% |
| S=c1ccc2ccccc2[nH]1 | 102% and 113% | 96% and 100% | 94.9% and 85.8% | 99.3% and 96.6% | 96.7% and 98.1% | 86.3% and 96.4% | 100% and 104% | 100% and 97.8% | 102% and 103% | 109% and 103% |
| OCc1cccc(F)c1 | 10.2% | 17.7% | 102% | 92.2% | 83.5% | 91% | 92.6% | 84.7% | 76.8% | 116% |
| COC1C(OC(N)=O)C(O)C(Oc2ccc3c(O)c(NC(=O)c4ccc(O)c(CC=C(C)C)c4)c(=O)oc3c2C)OC1(C)C (stereo not given) | 23.6% and 96% | 105% and 110% | 28.8% and 77.2% | 101% and 92.7% | 42.5% and 101% | 90.6% and 93.8% | 103% and 98.2% | 103% and 97.9% | 99.7% and 98.4% | 108% |
| Nc1ccc(O)c(C(=O)O)c1 | 97.3% and 107% and 99.2% | 111% and 113% and 115% | 74.4% and 97.2% and 94.7% | 91.9% and 104% and 117% | 74.5% and 101% | 89.6% and 105% | 93.4% and 94.1% and 108% | 91.3% and 102% and 84.2% | 84% and 99.5% | 94.7% and 116% and 115% |
| CCCC(=O)OCC(COC(=O)CCC)OC(=O)CCC | 106% | 102% | 93.5% | 97.6% | 88.3% | 85.4% | 98.5% | 89.9% | 101% | 108% |
| Cc1nc(Nc2ccc(Cl)cc2)c2cnn(-c3ccccc3)c2n1 | 94.8% | 97.2% | 86.6% | 102% | 98.8% | 99.6% | 94.4% | 100% | 97.9% | 102% |
| Cc1cc(-c2ccc(N=Nc3c(C)nn(-c4ccc(S(=O)(=O)O)cc4)c3O)c(C)c2)ccc1N=Nc1ccc(O)c(C(=O)O)c1 | 97.9% | 115% | 99.9% | 99.9% | 99.1% | 98.2% | 98.7% | 91.2% | 95.4% | 106% |
| CN(C)C(=N)N=C(N)N | 83.1% and 121% | 98.6% and 113% | 101% and 114% | 106% and 108% | 81.1% and 118% | 104% | 103% and 131% | 99.7% and 120% | 87% and 110% | 116% and 106% |
| O=C(/C=C/C=C/c1ccc2c(c1)OCO2)N1CCCCC1 | 101% and 95.3% | 99.5% and 87.6% | 112% and 99.4% | 97.2% and 99.6% | 95.1% and 102% | 97.7% and 90% | 97.7% and 97.9% | 92% and 90% | 97.7% and 101% | 129% and 94.1% |
| O=[N+]([O-])c1ccc(NC(c2ccccc2)c2ccc3cccnc3c2O)cc1 (stereo not given) | 32.5% | 26% | 47.3% | 21.2% | 12.3% | 30.3% | -1.02% (active) | -4.08% (active) | 9.64% (active) | 27.7% |
| CCOC(=O)C(N)Cc1cc(I)c(O)c(I)c1 (stereo not given) | 107% and 96.6% | 105% and 104% | 102% and 83.8% | 109% and 95.9% | 104% and 110% | 98.3% and 89.8% | 105% and 108% | 101% and 97% | 110% and 105% | 111% and 116% |
| CCOC(=O)c1csc(N)n1 | 101% and 100% | 103% and 96.8% | 84.5% and 86% | 89.9% and 96.8% | 111% and 86.7% | 95.4% and 94.5% | 108% and 101% | 93.3% and 94.2% | 105% and 99.1% | 98.9% and 106% |
| Nc1nc(N)c2cc(S(=O)(=O)c3ccccc3)ccc2n1 | 27.9% and 25.6% | 22.9% and 15% | 78.7% and 76.9% | 38.4% and 49.2% | 30.5% and 30.8% | 42.9% and 52.7% | 23.3% and 25.3% | 21.5% and 53.7% | 30.6% and 19.2% | 71% and 68.9% |
